# Source: PubChem BioAssay
# Sampled rows, rich in hits. Any-hit rate of the full collection: about 21%.
# Pf growth 96h = P. falciparum growth inhibition at 96 hours; P. falciparum luciferase reporter growth, 96 h; actives 6.9% (n = 320,000); AID 504834; Potency, µM (top dose mostly 28.7 µM), most hits filed as inhibitors
#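 96 h incubation, 37 C, 5% CO2, of luciferase-reporter P. falciparum-infected RBCs (2% hematocrit, 0.05% parasitemia final) with test compounds; endpoint luminescence.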
# Pf growth 48h = inhibits P. falciparum growth in the first generation, 48 h | P. falciparum luciferase growth in erythrocytes, 48 h | Potency, µM (top dose mostly 28.7 µM), actives largely listed as inhibitors | actives 5.9% (n = 310,000)
#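 Luciferase-expressing P. falciparum in infected erythrocytes (2% hematocrit, 0.1% parasitemia final) in RPMI 1640/0.5% Albumax were exposed to compound for 48 hours at 37 C, 5% CO2; growth read as luminescence.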
# NS1 function inh = inhibitors of influenza NS1 protein function; Potency, µM (highest dose often 46.1 µM); actives 0.4% (n = 270,000); calls by dose curve; further: actives are rising curves; nearly all actives have a fitted effect of over 50% in size
#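 S. cerevisiae expressing influenza A NS1, grown in glucose, washed, then diluted 1:100 into pH 6.0 -URA galactose medium with 23 nl compound. Growth recovery read as OD600; NS1-free strain serves as control.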
# CHX counter = counter-screen for Shiga toxin inhibitors: cycloheximide protein synthesis inhibition. max response, %. cell reporter, cycloheximide protein synthesis inhibition counterscreen. actives 12% (n = 300,000); in the data active means max response mostly above about 13%, no sharp cut-off; inactive means mostly below about 14%; further: read at 38.3 µM for the half of the compounds with a filed dose
# SARS PLP yeast = SARS-CoV PLP inhibition in yeast. S. cerevisiae expressing SARS-CoV PLpro, growth rescue. Potency, µM (doses to about 32.9 µM), actives largely listed as activators. actives 0.19% (n = 330,000). AID 485353; calls by dose curve; further: nearly all actives have a fitted effect of over 55% in size
# Shiga toxin inh = blocks Shiga toxin action in Vero cells; Vero cells, Shiga toxin protein synthesis inhibition reporter; inhibition, % at 38.7 µM; actives 9.2% (n = 290,000); AID 2315; in the data active means inhibition mostly above about 28%, no sharp cut-off; inactive means mostly below about 43%
# Numbers stand for hits; . = inactive; ? = inconclusive; / = no result given; [ ] = dose if it differs, or a comment. Unless noted, the call rests on the fitted dose curve; in most records, active means well fitted inhibition curve with a large enough effect; inconclusive means small, poorly fitted or top-dose-only effect, or another doubt; inactive means no such curve, though single readings can be large or run the other way.
SMILES,Pf growth 96h,Pf growth 48h,NS1 function inh,CHX counter,SARS PLP yeast,Shiga toxin inh
COc1ccc(CC(=O)NCC(=O)N=Nc2c(O)[nH]c3ccccc23)cc1,.,.,.,.,.,.
Cc1ccc(S(=O)(=O)CC(=O)c2ccc(C(C)(C)C)cc2)cc1,2.62µM,2.33µM,.,.,.,.
CCOC(=O)NC(=S)Nc1ccc(OC)cc1,.,.,.,18,.,.
COc1ccc(S(N)(=O)=O)cc1C(=O)OCC1CCCCC1,.,.,.,.,.,.
CC(C)CN(C)C(=O)CCc1nnc(Cc2ccc(-c3ccccc3)cc2)o1,?,?,.,22,.,.
Fc1ccc(CN2CCC(Cc3ccccc3)CC2)cc1F,?,.,.,.,.,.
COc1ccc(C2C(C#N)=C(N)N(c3sc4c(c3C#N)CCCC4)C3=C2C(=O)CC(C)(C)C3)cc1OC (stereo not drawn),5.2µM,/,.,.,.,.
O=C(Nc1ccccc1O)c1cc(S(=O)(=O)N2CCOCC2)c(Cl)cc1Cl,.,7.4µM,.,.,.,.
CC1(C)Cc2nc3sc4c(=O)[nH]cnc4c3cc2CS1,.,.,.,10.4,.,.
O=C(Nc1nc(-c2nc3ccccc3s2)cs1)c1ccc(S(=O)(=O)N2CCOCC2)cc1,.,.,.,.,.,.
Cc1ccc(S(=O)(=O)N2CCN(C(=O)c3cc4c(s3)CCCC4)CC2)c(C)c1,?,?,/,/,.,/
CN(C)/C=C1\N=C(c2cccnc2Oc2ccc(Cl)cc2)OC1=O,.,.,.,.,.,.
COc1ccc(N=C2SCC(=O)N2c2ccc(OC)cc2)cc1,?,/,.,.,.,.
COc1cccc(C(=O)NC2CC3CCCC(C2)N3CC(=O)Nc2ccc(N(C)C)cc2)c1 (stereo not drawn),12µM,?,.,.,.,.
Cc1cccc(C(=O)O/N=C2\CCS(=O)(=O)c3sccc32)c1,?,?,.,.,.,.
O=C(CNC(=O)c1ccccc1)N/N=C/C=C/c1ccccc1,.,.,.,.,.,.
c1coc(CSSCc2ccco2)c1,.,?,/,/,.,/
CCOC(=O)c1ccc(N2C(=O)C3C(C2=O)C(C(=O)c2ccc(Cl)cc2)N2CCCC32)cc1 (stereo not drawn),.,13.1µM,.,.,.,.
O=C(OCc1nc2ccccc2s1)c1ccc([N+](=O)[O-])o1,.,.,.,.,.,.
CCc1ccc(/C=N\NC(=O)c2ccc(Br)o2)s1,.,.,.,90,.,100
O=C(COC(=O)C1=NN(c2ccccc2)C(=O)CC1)Nc1ccc([N+](=O)[O-])cc1C(F)(F)F,.,.,/,/,.,/
c1ccc(CSc2snnc2-c2ccccc2)cc1,.,.,.,44.2,.,41.5
Cc1nn(-c2ccccc2)c(Cl)c1/C=C/C(=O)c1ccccc1,?,/,.,19,.,.
Nc1ccc(N2CCCCC2)cc1N1CCCCC1,.,3.3µM,.,.,.,.
CC(C)CNS(=O)(=O)c1ccc(CCC(=O)NCCC2=CCCCC2)cc1,.,?,.,.,.,.
SMILES,Pf growth 96h,Pf growth 48h,NS1 function inh,CHX counter,SARS PLP yeast,Shiga toxin inh
FC(F)Oc1ccc(NC(=S)NC2CCCCCCC2)cc1,?,?,.,34.4,.,64.9
CCOC(=O)C1=NNC(C(=O)c2ccc(C)cc2)C1c1ccc(C)cc1 (stereo not drawn),.,10.4µM,.,.,.,.
Cc1ccc(N(C(=O)c2snc(C(N)=O)c2N)C(C(=O)NC2CCCC2)c2ccc(C)o2)cc1 (stereo not drawn),?,10µM,.,.,.,.
COc1cccc(N(CC(=O)NC2CCCCC2)C(=O)Cn2nnc(-c3ccc(C)o3)n2)c1,.,?,.,.,.,.
CCN(CC)S(=O)(=O)c1ccc(S(=O)(=O)N2CCCC(C(=O)NC3CC3)C2)cc1 (stereo not drawn),?,.,.,.,.,.
Cc1cc(CC(C)C)n(-c2nc3ccccc3c(=O)n2OCC(N)=O)n1,?,.,.,26,.,104
O=C(Nc1cccc(C(=O)N2CCCCC2)c1)c1ccc(Cl)cc1,2.1µM,.,.,29,.,.
CN(C)S(=O)(=O)c1cccc(NC(=O)COC(=O)c2cc3ccccc3oc2=O)c1,.,.,.,51.0,.,134.4
COc1cccc(-c2nc(-c3ccc4c(c3)NC(=O)CO4)cs2)c1,.,.,/,50,.,105
Nc1nc2c(c(=O)[nH]1)N[C@H](CCNc1ccc(C(=O)O)cc1)CN2,/,/,.,/,/,/
CCCCOC(=O)CSC1=C(C#N)C(c2cccnc2)C(C(=O)OCC)=C(c2ccccc2)N1 (stereo not drawn),?,?,/,.,.,.
C=CCn1c(SCC(=O)Nc2cccnc2Cl)nnc1-c1ccccc1F,.,.,.,.,.,.
CN=C1NN=C(c2cc(C)n(-c3ccc(Cl)cc3)c2C)CS1,?,.,/,59,.,136
O=C(OC1C[C@H]2CC[C@@H](C1)[N+]21CCCC1)C(O)(c1ccccc1)c1ccccc1 (stereo partly drawn),.,6.75µM,/,/,/,/
CC(NC(=O)CN(c1ccc(Cl)cc1)S(C)(=O)=O)c1ccccc1 (stereo not drawn),?,.,.,.,.,.
COc1cccc(/C=N/NC(=O)c2cccs2)c1,.,.,.,47,.,127
O=C(Nc1ccc2nccnc2c1)c1cnccn1,?,/,.,19,.,47
CCOc1cc(CNCCO)cc(Br)c1OCc1ccc(Cl)cc1Cl,.,8.28µM,.,.,.,.
CCOC(=O)C(NC(=O)N(C)C)(Nc1sc(C)c(CC)c1C#N)C(F)(F)F (stereo not drawn),.,.,.,.,?,.
Cc1ccc(C(=O)Nc2cccc3[nH]c(C(F)(F)F)nc23)cc1,.,.,.,.,.,.
Oc1cccc(/C=N/Nc2ccc(Cl)nn2)c1,.,/,.,42,.,68
O=C(Nc1cccc(-c2cnc3ccccc3n2)c1)c1ccccc1,.,.,.,.,.,.
Cc1ccc2cc(CN(CCN3CCOCC3)Cc3nnnn3Cc3ccco3)c(=O)[nH]c2c1C,?,.,.,.,.,.
N/C(=N\OC(=O)c1cc(Cl)ccc1Cl)c1ccncc1,?,?,.,27,.,74
COc1ccccc1N1CCN(C2CC(=O)N(c3cccc(Br)c3)C2=O)CC1 (stereo not drawn),.,.,.,.,.,.
O=C1CC2(CCN(C(=O)COc3ccccc3F)CC2)Oc2ccccc21,.,.,/,/,.,/
COc1cc(N/N=C(\C)c2ccc(O)c(C)c2)nc(-c2ccccc2)n1,?,?,.,.,.,.
C/C(=N/NC(=O)c1cc(O)c(O)c(O)c1)c1ccc([N+](=O)[O-])cc1,.,9.28µM,/,.,.,.
CCOC(=O)CCNC(=O)N1CCCC(CNS(=O)(=O)c2cccs2)C1 (stereo not drawn),.,.,.,.,.,.
